In PubChem BioAssay (NCATS):
Results filed as inconclusive are left out. Calls of active or inactive are those of the source. Calls come from the whole dose curve; as a rule, active = well fitted inhibition curve with a large enough effect; inconclusive = small, poorly fitted or top-dose-only effect; inactive = flat fitted curve, though single readings scatter.

What was measured:
Assay in all cases: qHTS profiling for inhibitors of Plasmodium falciparum proliferation (AID 504749); note: nearly all actives have a fitted effect of over 60% in size
[1] = test system: CP260; details: P. falciparum in erythrocytes, SYBR Green DNA, 72 h; series mostly up to 12.8 µM
In short: (§1)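 SYBR Green fluorescence (ex 485 nm, em 535 nm) reports parasite DNA after 72 h compound exposure of infected red cells at 0.3% parasitemia, 2.5% hematocrit; signal normalized to 0.29 uM artemisinin and vehicle wells.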

[2] = test system: CP262; details: P. falciparum in erythrocytes, SYBR Green DNA, 72 h; series mostly up to 12.8 µM
In short: as §1

[3] = test system: CP265; details: P. falciparum in erythrocytes, SYBR Green DNA, 72 h; series mostly up to 12.8 µM
In short: as §1

[4] = test system: CP266; details: P. falciparum in erythrocytes, SYBR Green DNA, 72 h; series mostly up to 28.7 µM
In short: as §1

[5] = test system: CP268; details: P. falciparum in erythrocytes, SYBR Green DNA, 72 h; series mostly up to 12.8 µM
In short: as §1

[6] = test system: CP269; details: P. falciparum in erythrocytes, SYBR Green DNA, 72 h; series mostly up to 12.8 µM
In short: as §1

[7] = test system: CP286; details: P. falciparum in erythrocytes, SYBR Green DNA, 72 h; series mostly up to 12.8 µM
In short: as §1

[8] = test system: CP291; details: P. falciparum in erythrocytes, SYBR Green DNA, 72 h; series mostly up to 12.8 µM
In short: as §1

[9] = test system: CP297; details: P. falciparum in erythrocytes, SYBR Green DNA, 72 h; series mostly up to 12.8 µM
In short: as §1

[10] = test system: CP305; details: P. falciparum in erythrocytes, SYBR Green DNA, 72 h; series mostly up to 12.8 µM
In short: as §1

[11] = test system: CP315; details: P. falciparum in erythrocytes, SYBR Green DNA, 72 h; series mostly up to 12.8 µM
In short: as §1

[12] = test system: CP325; details: P. falciparum in erythrocytes, SYBR Green DNA, 72 h; series mostly up to 12.8 µM
In short: as §1

[13] = test system: CP329; details: P. falciparum in erythrocytes, SYBR Green DNA, 72 h; series mostly up to 12.8 µM
In short: as §1

[14] = test system: CP335; details: P. falciparum in erythrocytes, SYBR Green DNA, 72 h; series mostly up to 12.8 µM
In short: as §1

[15] = test system: DFO2036; details: P. falciparum in erythrocytes, SYBR Green DNA, 72 h; series mostly up to 12.8 µM
In short: as §1

[16] = test system: DIV17; details: P. falciparum in erythrocytes, SYBR Green DNA, 72 h; series mostly up to 12.8 µM
In short: as §1

[17] = test system: DIV30; details: P. falciparum in erythrocytes, SYBR Green DNA, 72 h; series mostly up to 12.8 µM
In short: as §1

[18] = test system: Dd2; details: P. falciparum in erythrocytes, SYBR Green DNA, 72 h; series mostly up to 12.8 µM
In short: as §1

[19] = test system: ECU; details: P. falciparum in erythrocytes, SYBR Green DNA, 72 h; series mostly up to 12.8 µM
In short: as §1

[20] = test system: FAB9; details: P. falciparum in erythrocytes, SYBR Green DNA, 72 h; series mostly up to 12.8 µM
In short: as §1

[21] = test system: GB4; details: P. falciparum in erythrocytes, SYBR Green DNA, 72 h; series mostly up to 12.8 µM
In short: as §1

[22] = test system: HB3; details: P. falciparum in erythrocytes, SYBR Green DNA, 72 h; series mostly up to 12.8 µM
In short: as §1

[23] = test system: ICS; details: P. falciparum in erythrocytes, SYBR Green DNA, 72 h; series mostly up to 12.8 µM
In short: as §1

[24] = test system: JCK; details: P. falciparum in erythrocytes, SYBR Green DNA, 72 h; series mostly up to 12.8 µM
In short: as §1

[25] = test system: N140; details: P. falciparum in erythrocytes, SYBR Green DNA, 72 h; series mostly up to 12.8 µM
In short: as §1

[26] = test system: P93_24; details: P. falciparum in erythrocytes, SYBR Green DNA, 72 h; series mostly up to 12.8 µM
In short: as §1

[27] = test system: P94_40; details: P. falciparum in erythrocytes, SYBR Green DNA, 72 h; series mostly up to 12.8 µM
In short: as §1

[28] = test system: PAD; details: P. falciparum in erythrocytes, SYBR Green DNA, 72 h; series mostly up to 12.8 µM
In short: as §1

[29] = test system: PC15; details: P. falciparum in erythrocytes, SYBR Green DNA, 72 h; series mostly up to 12.8 µM
In short: as §1

[30] = test system: PC26; details: P. falciparum in erythrocytes, SYBR Green DNA, 72 h; series mostly up to 12.8 µM
In short: as §1

[31] = test system: PC49; details: P. falciparum in erythrocytes, SYBR Green DNA, 72 h; series mostly up to 12.8 µM
In short: as §1

[32] = test system: SC27B; details: P. falciparum in erythrocytes, SYBR Green DNA, 72 h; series mostly up to 12.8 µM
In short: as §1

[33] = test system: TAB109; details: P. falciparum in erythrocytes, SYBR Green DNA, 72 h; series mostly up to 12.8 µM
In short: as §1

[34] = test system: TAB113; details: P. falciparum in erythrocytes, SYBR Green DNA, 72 h; series mostly up to 12.8 µM
In short: as §1

[35] = test system: TAB165; details: P. falciparum in erythrocytes, SYBR Green DNA, 72 h; series mostly up to 12.8 µM
In short: as §1

Measured: Potency

CO/N=C(/C(=O)NC1C(=O)N2C(C(=O)O)=C(CSc3nc(=O)c(O)nn3C)CSC12)c1csc(N)n1 (stereo not given)
inactive: all assays above
